Our source for the growth values is PubChem BioAssay (NCI).

Among the test systems are NCI-H23 lung; NCI-H226 lung; NCI-H322M lung; HOP-62 NSCLC; NCI-H460 lung; HOP-92 NSCLC; A549/ATCC NSCLC; 786-0 renal; COLO 205 colon; DU-145 prostate; K-562 leukemia; MDA-MB-231 breast; RXF 393 renal; SF-268 CNS; SF-295 CNS; SF-539 CNS; UACC-257 melanoma; M14 melanoma; MALME-3M melanoma.
Assay in all cases: NCI-60 one-dose screen, 48 h (100 = growth as untreated, 0 = no growth, -100 = all killed)
Holding throughout (conditions): 10 µM unless noted

Compounds without any hit were thinned out: in the full panel of roughly 83,000, 20% have a hit.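 Cell lines were cultured in 96-well plates, exposed to a single compound concentration, and assessed for percent growth 48 hours later.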 Unmarked numbers belong to inactive results. The source made the active and inactive calls. Rule for the calls: active = growth percent below 10; inactive = the rest.

For `C(=C1c2ccccc2-c2ccccc21)c1ccncc1`, the growth in the test on NCI-H23 lung was 58.5%; in the test on NCI-H226 lung it was 86.8%; in the test with NCI-H322M lung, 80.1%; in the test with HOP-62 NSCLC, 56.3%; in the test on NCI-H460 lung it was 33.7%; in the test on HOP-92 NSCLC, 55.9%. Also, the growth with A549/ATCC NSCLC was 49.1%; in the test with 786-0 renal, 58.2%; in the test on COLO 205 colon, 49.4%; in the test on DU-145 prostate, 84.9%; in the test on K-562 leukemia, 11.4%; in the test on MDA-MB-231 breast it was 44.2%. Besides, the growth is 72.3% with RXF 393 renal; 54.8% in the test on SF-268 CNS; 35.6% in the test with SF-295 CNS; 56.3% in the test with SF-539 CNS; 74.5% in the test with UACC-257 melanoma; 18.7% in the test with M14 melanoma.

`O=C1N=C(N2CCOCC2)S/C1=C\c1cn(-c2ccccc2)nc1-c1ccccc1`: the growth is 95.2% with NCI-H23 lung; 78.8% with NCI-H226 lung; 73.3% in the test on NCI-H322M lung; 68.5% in the test on HOP-62 NSCLC; 67.3% with NCI-H460 lung; 94.6% with HOP-92 NSCLC. Also, the growth is 94.8% in the test on A549/ATCC NSCLC; 25.6% in the test on 786-0 renal; 122% in the test on COLO 205 colon; 69.9% with DU-145 prostate; 92.9% in the test on K-562 leukemia; 52.7% in the test with MDA-MB-231 breast. Moreover, the growth with RXF 393 renal is 51.8%; with SF-268 CNS, 74.8%; in the test with SF-295 CNS, 48.4%; in the test on SF-539 CNS it was 28.4%; in the test with UACC-257 melanoma, 81.9%; in the test on M14 melanoma it was 83.5%.

On to `COc1ccc(N2CCN(CC(=O)N3CCN(c4nnc(-c5ccccc5)c(-c5ccccc5)n4)CC3)CC2)cc1`, for which the growth in the test on NCI-H23 lung is 46.8%; in the test on NCI-H226 lung, 46.2%; with NCI-H322M lung, 78.2%; with HOP-62 NSCLC it was 64.7%; in the test with NCI-H460 lung it was 42.5%; in the test on HOP-92 NSCLC, 39%. Moreover, the growth in the test on A549/ATCC NSCLC is 14.8%; in the test on 786-0 renal, 27%; in the test with COLO 205 colon it was 47.9%; in the test with DU-145 prostate it was 70.5%; with K-562 leukemia, 18.7%; in the test on MALME-3M melanoma it was 64.6%. In addition, the growth was 72.1% in the test with MDA-MB-231 breast; 62.6% in the test with SF-268 CNS; 39.6% with SF-295 CNS; 53.9% with SF-539 CNS; 64.4% in the test with M14 melanoma.

For the compound `C1=C(Cc2ccccc2)n2cnc3ncnc(c32)S1`, the growth was 61.3% in the test with NCI-H23 lung; 53.7% with NCI-H226 lung; 73% with NCI-H322M lung; 39.9% in the test on HOP-62 NSCLC; 83.8% in the test on NCI-H460 lung; 56.6% in the test on HOP-92 NSCLC. The growth was 87.3% with A549/ATCC NSCLC; 29.3% in the test with 786-0 renal; 82% with COLO 205 colon; 27.3% in the test with DU-145 prostate; 14.4% with K-562 leukemia; 68% in the test with MALME-3M melanoma. Further, the growth was 35.1% in the test on MDA-MB-231 breast; 71.9% in the test with SF-268 CNS; 30% with SF-295 CNS; 43.2% in the test with SF-539 CNS; 74.9% with UACC-257 melanoma; 13.2% in the test on M14 melanoma.

For the compound `CCOC(=O)c1cnc2c(C)cc(C)cc2c1NCCCN(C)C`, the growth with NCI-H23 lung is 35.2%; in the test with NCI-H226 lung, 36.1%; in the test on NCI-H322M lung, 20.9%; with HOP-62 NSCLC, 21.4%; in the test with NCI-H460 lung, 10.1%; in the test with HOP-92 NSCLC, 4.88% (active). Also, the growth in the test on A549/ATCC NSCLC was 1.69% (active); in the test with 786-0 renal, 29.2%; with COLO 205 colon, 17.4%; in the test with DU-145 prostate, 35.4%; with K-562 leukemia it was 8.6% (active); with MALME-3M melanoma, 51%. For the same compound, the growth is 35.7% in the test with MDA-MB-231 breast; 35.7% in the test on SF-268 CNS; 29.9% in the test with SF-295 CNS; 28.9% with SF-539 CNS; 34.2% in the test with M14 melanoma.

Take `O=C1OC2(c3ccccc31)c1ccccc1-c1ccccc12`: the growth in the test with NCI-H23 lung was 89.6%; in the test with NCI-H226 lung, 95.8%; in the test with NCI-H322M lung, 103%; with HOP-62 NSCLC it was 93.8%; with NCI-H460 lung, 106%; with HOP-92 NSCLC it was 96.9%. Besides, the growth was 72.4% with A549/ATCC NSCLC; 86.2% in the test with 786-0 renal; 81.7% with COLO 205 colon; 114% with DU-145 prostate; 36.5% in the test on K-562 leukemia; 68.3% in the test with MDA-MB-231 breast. Besides, the growth is 96.8% in the test on RXF 393 renal; 86.8% in the test with SF-268 CNS; 75.4% with SF-295 CNS; 99.2% with SF-539 CNS; 88.7% in the test on UACC-257 melanoma; 50.7% in the test with M14 melanoma.

For `NC(=O)c1cc(Cl)ccc1NC(=O)c1ccccc1-c1ccccc1`, the growth in the test with NCI-H23 lung is 39.9%; in the test on NCI-H226 lung, 57.7%; with NCI-H322M lung it was 30%; with HOP-62 NSCLC, 39%; in the test with NCI-H460 lung it was 13.2%; in the test with HOP-92 NSCLC, 67.7%. Further, the growth in the test with A549/ATCC NSCLC is 35.6%; in the test with 786-0 renal, 26.6%; in the test on COLO 205 colon, -14.1% (active); in the test with DU-145 prostate it was -8.79% (active); in the test with K-562 leukemia, 11.5%; with MALME-3M melanoma, 30.4%. Also, the growth with MDA-MB-231 breast is 29.4%; in the test on SF-268 CNS it was 54.1%; with SF-295 CNS, 8.66% (active); in the test on SF-539 CNS it was -12.5% (active); in the test with UACC-257 melanoma, 68.6%; with M14 melanoma, -24% (active).

As to `COc1ccc(NC(=O)[C@@H]2C[C@H]2c2ccccc2)c(C(N)=O)c1`, the growth in the test on NCI-H23 lung was 91.3%; in the test with NCI-H226 lung, 101%; in the test with NCI-H322M lung, 94.2%; in the test with HOP-62 NSCLC it was 100%; in the test on NCI-H460 lung it was 101%; in the test on HOP-92 NSCLC it was 94.6%. Also, the growth is 97.5% with A549/ATCC NSCLC; 106% in the test on 786-0 renal; 106% in the test on COLO 205 colon; 105% in the test with DU-145 prostate; 71.8% in the test on K-562 leukemia; 91% with MALME-3M melanoma. The growth in the test with MDA-MB-231 breast was 87.9%; in the test on SF-268 CNS it was 97.9%; in the test with SF-295 CNS, 100%; in the test with SF-539 CNS, 99.7%; in the test with UACC-257 melanoma, 92.9%; with M14 melanoma, 91.4%.
